# Source: PubChem
# HCV inh: blocks hepatitis C virus | Huh7.5.1 HCVcc-Cre infection, luciferase reporter, 44 h | Potency, µM (series often up to 41.8 µM), for the others: at the top dose activity change, negative = inhibition, actives largely listed as inhibitors | AID 651820 | 340,000 compounds, 3.4% hits; active = well fitted inhibition curve with a large enough effect; inconclusive = small, poorly fitted or top-dose-only effect, or another doubt; inactive = no such curve, though single readings can be large or run the other way; note: potency is the fitted concentration of half-maximal effect
#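 Antiviral activity was scored by luciferase reporter output from cells infected with HCVcc-Cre (~0.5 moi) in presence of compound, 44 h infection period, cells seeded 1,000/well 4 h prior.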
# Vaccinia Venus: inhibitors of vaccinia virus (Venus reporter) | Potency, µM (top dose mostly 36.5 µM), without a hit: at the top dose activity change, negative = inhibition, most hits filed as inhibitors | 330,000 compounds, 0.46% hits | Vaccinia virus Venus reporter expression, fluorescence; calls by dose curve; tested in A549 cells; note: potency is the fitted concentration of half-maximal effect; nearly all actives have a fitted effect of over 30% in size
# VACV mCherry inh: inhibitors of vaccinia virus infection (mCherry reporter signal) | Vaccinia virus mCherry reporter infection, fluorescence | Potency, µM (top dose mostly 36.5 µM), without a hit: at the highest dose activity change, negative = inhibition, most hits filed as inhibitors | 310,000 compounds, 0.63% hits | AID 720579; calls by dose curve; tested in A549 cells; note: potency is the fitted concentration of half-maximal effect; nearly all actives have a fitted effect of over 35% in size
# HCMV antiviral: human cytomegalovirus inhibition | HFF cells, HCMV-luciferase reporter, 72 h; stronger effect = lower value | activity change, negative = inhibition, % at 57.5 µM | 410,000 compounds, 4.5% hits | AID 1259415; in the data active = activity change below about -60%; inconclusive = no clear call, values can overlap the other calls; inactive = above about -39%
#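 Two compound doses tested in HFFs infected with HCMV-luciferase, MOI 1 PFU/cell, 72 h at 37C. Lysate luminescence read with OneGlo; data normalized against buffer-only and 10uM Salinomycin inhibitor controls.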
# Marburg entry inh: Marburg virus entry inhibition; Marburg virus pseudotyped entry inhibition, cell reporter; Potency, µM (series often up to 37.8 µM), for the others: top-dose activity change, negative = inhibition, usual class: inhibitors; 300,000 compounds, 1.8% hits; AID 540276; calls by dose curve; tested in HEK293 cells; note: potency is the fitted concentration of half-maximal effect
# LASV entry inh: blocks Lassa virus binding to or entry into cells. AID 540256. 300,000 compounds, 1.2% hits. Lassa virus pseudotype entry inhibition, cell reporter. Potency, µM (series often up to 37.9 µM), without a hit: at the top dose activity change, negative = inhibition, hits mostly inhibitors; calls by dose curve; tested in HEK293 cells; note: potency is the fitted concentration of half-maximal effect; nearly all actives have a fitted effect of over 50% in size
# An asterisk follows results filed as active; i = inactive; ? = inconclusive; . = no result given; ! = not active in a repeat; [ ] = another dose, or the depositor's remark. Sampled rows, rich in hits. Any-hit rate of the full collection: about 7.8%. % is set by controls: 0 for no effect and ±100 for the full control effect.
SMILES,HCV inh,Vaccinia Venus,VACV mCherry inh,HCMV antiviral,Marburg entry inh,LASV entry inh
COc1ccc(NC(=O)N2CCOc3ccc(Cl)cc32)cc1,.,-10.7%,-3.9%,-7.9,.,?
O=C(Cn1cnc2onc(-c3ccc(F)cc3)c2c1=O)Nc1cccc(C(F)(F)F)c1,.,-7.9%,-16.0%,-16.5,.,3.8%[46.1 µM]
N=c1c2c(ncn1CCCO)Oc1c(ccc3ccccc13)C2c1ccccc1 (stereo not drawn),11.2µM*,.,.,17.7,.,.
CCCNC(=O)c1nnc2n1CCN(C(=O)CCc1ccccc1)C2,.,.,.,-9.9,.,.
CC(C)N(C(=O)Cn1cc(S(=O)(=O)Cc2ccc(Cl)cc2)c2ccccc21)C(C)C,.,-16.6%,-17.5%,-21.9,.,-5.6%[46.1 µM]
COc1ccc(-c2oc3ncn(CCN4CCOCC4)c(=N)c3c2-c2ccc(OC)cc2)cc1,12.6µM*,.,.,?,16.4µM*,?
O=C(Cn1c(-c2ccccc2)c[n+]2ccsc12)c1ccccc1,-1.4%,-26.7%,i,-61.6*,.,.
CCOC(=O)c1cc2c3ccccc3n(CC)c2nc1N,?,0.0%,i,3.3,-1.8%,9.0%
C/C(=N\Nc1nncc2ccccc12)c1ccc(O)cc1,7.08µM*,-2.2%,?,15.2,?,?
Cc1ccc(-n2nc(C)c(C(=O)NCCCN3CCN(c4ccccc4F)CC3)c2-n2cccc2)cc1,.,-28.6%,?,?,.,?
Cc1ccc(C(=O)N(Cc2cc3cc4c(cc3nc2N2CCOCC2)CCC4)CC2CCCO2)cc1 (stereo not drawn),.,-18.7%,i,.,.,.
Cc1cccc(C#CC2=CC(=O)CC(C)(C)C2)c1,.,-22.3%,-18.6%,-99.5*,.,.
CCOc1ccc(-c2noc(-c3ccncc3)n2)cc1OCC,?,.,.,40.8,18.8%,-7.9%
Cc1ccc(C)c(N(C)S(=O)(=O)c2ccc3[nH]cc(C(=O)NC4CCCC4)c(=O)c3c2)c1,.,?,?,-74.6*,.,-5.7%[46.1 µM]
COc1ccc(-c2noc(C3CCCN(C(=O)CCc4ccccc4)C3)n2)cc1 (stereo not drawn),-22.2%,.,.,16.2,0.1%,-21.3%
Brc1ccc(Nc2nc(-c3cccnc3)cs2)cc1,?,-6.9%,-1.6%,42.8,-17.4%[46.1 µM],-6.9%
COc1cc(OC)c(N(C)C(=O)Nc2cn(CC(C)C)c(=O)c3ccccc23)cc1Cl,.,-1.2%,7.9%,-20.4,.,18.6%[46.1 µM]
Nc1nc(Nc2ccc(Cl)cc2)nc2ccccc12,-8.4%,?,?,104.7,?,?
O=C(c1cccnc1)C1CCCN(Cc2ccc3c(c2)CN(C(=O)c2cn4ccccc4n2)CCO3)C1 (stereo not drawn),.,-2.4%,-12.6%,.,.,.
O=c1c2ccccc2sn1-c1cccc(Cl)c1,.,-27.1%,-9.3%,-28.4,.,.
CCN1C(=O)S/C(=C/c2ccc(Sc3nc4ccccc4[nH]3)o2)C1=O,?,-23.1%,-28.7%,-65.3*,?,?
CN(C)C=NC(=O)c1cc(C(=O)c2ccc(F)cc2)c[nH]1,27.9%,-11.3%,i,-5.6,-4.3%[46.1 µM],-5.9%
CN1CCC(N(C)C(=O)/C=C/c2cn(-c3ccccc3)nc2-c2cccs2)CC1,7.94µM*,-23.9%,?,-110.8*,?,?
O=[N+]([O-])c1cccc(-c2nc3ccc([N+](=O)[O-])cc3[nH]2)c1,14.1µM*,.,.,10.6,?,-9.3%
CCc1ccc(NC(=O)CSc2nc(=O)n(Cc3cccnc3)c3c2CCC3)cc1,.,-11.1%,-28.2%,-16.9,.,-25.8%[46.1 µM]
SMILES,HCV inh,Vaccinia Venus,VACV mCherry inh,HCMV antiviral,Marburg entry inh,LASV entry inh
COc1cc(CNc2nc(C)c(-c3ccn(CC4CCCN(C)C4)n3)s2)ccc1F (stereo not drawn),.,-5.9%,-13.1%,.,.,.
COc1ccc(-c2nc(N)ncc2-c2csc(C)n2)c(O)c1,?,-13.9%,-13.3%,-11.3,?,-0.7%
C/C=C/C(=O)N1c2ccc(C)cc2C(C)=CC1(C)C,-2.2%,.,.,-12.2,.,.
Cc1c(O)ccc2c(CN3CCN(CCO)CC3)cc(=O)oc12,15.0%,-15.0%,?,17.9,33.6%,9.7%
O=C(CCCCCn1c(=O)[nH]c2ccccc2c1=O)NCCCN1CCN(c2ccccc2F)CC1,12.6µM*,-19.2%,i,6.5,?,-8.2%
CC1(C)NC(=O)N(CCCCOc2ccc(Cl)cc2)C1=O,10.0%,.,.,3.7,19.8%,-2.0%
Cn1c2ccccc2c2c(C(=O)N3CCN(c4ccc(F)cc4)CC3)cn(C3CCCCC3)c(=O)c21,.,-17.8%,-18.6%,-23.1,?,?
Cc1cc(C(=O)NCCc2ccc(Cl)cc2)c2c(C)nn(-c3ccccc3)c2n1,.,7.0%,-6.3%,18.0,.,13.3%[46.1 µM]
CCNC(=O)c1ccc(CSc2nc3cccnc3n2Cc2ccc(OC)cc2)cc1,.,-9.4%,i,25.0,.,-8.1%[46.1 µM]
CC(C)c1cc(Br)ccc1OCCCN1C(=O)NC(C)(C)C1=O,12.6µM*,.,.,-28.4,3.5%,?
CCN(Cc1ccncc1)C(=O)CC1C(=O)NCCN1Cc1ccc(F)c(F)c1 (stereo not drawn),-0.2%,.,.,-77.9*,.,.
Cc1cccc(NC(=O)CSc2nc3ccccc3c(=O)n2C)c1C,.,-24.1%,-10.0%,-68.0*,.,.
OC1(c2cccs2)CN(c2ccccc2)C2=[N+]1CCCC2 (stereo not drawn),13.5%,-13.5%,-11.8%,-4.2,-22.8%[46.1 µM],-1.2%
O=C(Nc1cccc(Cl)c1)c1ccccc1,7.2%,-14.3%,-14.2%,80.6,.,.
COc1cc(C2CC(=O)Nc3c2c(C)nn3-c2nncc(-c3ccccc3)n2)cc(OC)c1OC (stereo not drawn),.,1.0%,7.6%,2.3,-29.0%[46.1 µM],?
Cn1c(=O)[nH]c(=O)c2c1nc(N1CCNCC1)n2Cc1ccccc1,20.6%,-6.7%,-12.4%,19.5,?,?
CCOc1ccc(NC(=O)c2nn(C)c3c2COc2ccccc2-3)cc1,.,3.0%,-3.2%,-25.3,16.6%[46.1 µM],-23.8%[46.1 µM]
CCOCCCNC(=O)C(=O)Nc1c2c(nn1-c1ccccc1)CSC2,.,-7.3%,-14.2%,12.4,.,?
CC(C)CC1Nc2ncnc(N3CCN(c4ccccn4)CC3)c2N(Cc2ccc(Br)cc2)C1=O (stereo not drawn),25.1µM*,?,-24.2%,1.3,.,.
CC1=Nc2cc(C(=O)NCc3ccccc3Cl)ccc2Sc2c(C)ccc(C)c21,.,-27.2%,?,-90.4*,?,?
Cc1ccccc1S(=O)Cc1ccc(C(=O)N2CCN(c3cccc(C)c3C)CC2)o1 (stereo not drawn),.,-21.6%,-22.2%,-83.5*,.,?
O=C(O)Cn1c2ccccc2c2ccccc21,3.98µM*,1.3%,-15.2%,-10.9,0.4%,0.0%
CCNC(=O)C1CCCN(Cc2ccc(OCc3ccccc3)cc2)CC1 (stereo not drawn),.,0.8%,0.9%,-64.0*,.,.
